Sampled rows, rich in hits. Any-hit rate of the full collection: about 2.5%.
MEKK2 mut-MEK5 – signal of MEK5 binding to mutant human MEKK2 PB1 domain; percent response, % at 10 µM; AID 1530; 290,000 compounds, 0.35% hits; bead flow cytometry, Alexa488-MEK5 binding to MEKK2 mutant; in the data active = percent response above about 24%, passing the limit was not always enough
MEKK3 PB1 HTS – MEKK3-MEK5 PB1 interaction, increase or decrease | Q99759 | 290,000 compounds, 1.4% hits | bead-based flow cytometry, Alexa488-MEK5 binding to MEKK3; actives lie on both sides; 0 = blocked by unlabeled MEK5, 100 = vehicle | binding response (% of control), % at 10 µM | AID 1529;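 active = binding response more than 3 SD above or below the average of its plate-row segment, actives on both sides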;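 note: Alexa488 bead fluorescence after subtracting the streptavidin-only scavenger bead signal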
MEKK2 WT-MEK5 – raises or lowers MEK5 binding to wildtype human MEKK2 PB1 domain | 290,000 compounds, 1.1% hits | bead flow cytometry, Alexa488-MEK5 binding to MEKK2 WT; actives lie on both sides | binding response (% of control), % at 10 µM; in the data active = binding response below about 67% or above about 130%
GRK2 aptamer HTS – blocks RNA aptamer binding to human GRK2; bead flow cytometry, FAM-aptamer displacement from GRK2; inhibition of aptamer binding, % at 10 µM; 330,000 compounds, 0.59% hits; AID 488847;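 active = inhibition of aptamer binding above 40%, roughly 3 SD of noise, on plates passing a quality check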;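 note: median bead fluorescence of bound FAM aptamer so fluorescent compounds give negative values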
Target sequence (P25098 whole entry, looked up): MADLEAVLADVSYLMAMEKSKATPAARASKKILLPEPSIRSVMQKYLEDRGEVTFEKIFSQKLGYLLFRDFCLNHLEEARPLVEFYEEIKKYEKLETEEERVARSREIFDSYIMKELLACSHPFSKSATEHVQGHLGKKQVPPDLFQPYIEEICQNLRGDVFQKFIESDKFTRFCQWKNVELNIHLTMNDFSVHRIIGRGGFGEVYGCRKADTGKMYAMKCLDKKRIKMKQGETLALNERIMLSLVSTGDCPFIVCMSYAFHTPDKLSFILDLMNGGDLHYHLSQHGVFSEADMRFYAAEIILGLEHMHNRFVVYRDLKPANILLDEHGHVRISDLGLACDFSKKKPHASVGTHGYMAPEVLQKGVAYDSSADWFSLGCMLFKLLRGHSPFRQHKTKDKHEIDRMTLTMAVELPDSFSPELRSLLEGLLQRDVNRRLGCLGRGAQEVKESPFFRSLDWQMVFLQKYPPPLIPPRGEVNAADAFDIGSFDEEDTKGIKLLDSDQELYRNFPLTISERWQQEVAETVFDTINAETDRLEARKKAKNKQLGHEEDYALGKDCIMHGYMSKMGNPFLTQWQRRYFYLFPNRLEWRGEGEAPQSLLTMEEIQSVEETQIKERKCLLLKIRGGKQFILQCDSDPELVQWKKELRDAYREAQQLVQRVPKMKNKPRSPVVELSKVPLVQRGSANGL
MEKK2wt confirm – raises or lowers MEK5 binding to wildtype human MEKK2, retest; shares compounds with MEKK3 PB1 HTS; bead flow cytometry, Alexa488-MEK5 binding to MEKK2 WT; actives lie on both sides; binding response (% of control), % at 10 µM; 5,900 compounds, 2.4% hits; AID 1892; in the data active = binding response below about 16% or above about 210%; inactive = in between
MEKK2mut-MEK5 – signal of MEK5 binding to mutant human MEKK2, retest | bead flow cytometry, Alexa488-MEK5 binding to MEKK2 mutant | shares compounds with MEKK3 PB1 HTS | 5,900 compounds, 2% hits | percent response, % at 10 µM; in the data active = percent response mostly above about 71%, no sharp cut-off; inactive = mostly below about 38%;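 note: higher means compound restores mutant binding toward wildtype level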
MEKK3-MEK5 inh – confirmation of inhibitors of MEK5 binding to human MEKK3 | binding response (% of control), % at 10 µM | 5,900 compounds, 1.8% hits | shares compounds with MEKK3 PB1 HTS | bead flow cytometry, Alexa488-MEK5 binding to MEKK3; active compounds read low;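 active = binding response below 72% of control, or above a set upper limit, though filed actives all read lower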;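 note: 100% = DMSO only wells and 0% = binding blocked by excess unlabeled MEK5; lower values mean stronger disruption of MEK5 binding to MEKK3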
The depositor's hits bear a star; . = no result shown; [ ] = remark or other dose.

SMILES	MEKK2 mut-MEK5	MEKK3 PB1 HTS	MEKK2 WT-MEK5	GRK2 aptamer HTS	MEKK2wt confirm	MEKK2mut-MEK5	MEKK3-MEK5 inh
Cc1ccc(N=C(NO)c2nonc2N)c(C)c1	-5	88	89	1	.	.	.
Cc1cccc(NC(=O)C2C3C=CC(C4CC34)C2C(=O)O)c1 (stereo not drawn)	6	98	99	2	.	.	.
CCOC(=O)c1ccc(NC(=O)CCc2nc(-c3ccccc3)no2)cc1	7	130*	120	0	106	2	104
CCOC(=O)c1ccccc1NC(=O)c1ccc2c(SCC(=O)O)c3c(nc2c1)CCCC3	-2	101	94	2	.	.	.
O=C(CC1C(=O)NCCN1CC1CCCCC1)NCc1ccc(F)cc1 (stereo not drawn)	-2	99	113	1	.	.	.
COc1cc(/C=N/NC(=O)c2ccc(Cl)cc2)ccc1OCC(=O)N1CC(C)OC(C)C1 (stereo not drawn)	-4	52*[inhibitor]	74	0	102	1	103
Cc1ccc(S(=O)(=O)NC(=O)NCc2ccc(Cl)cc2)cc1	8	106	112	25	.	.	.
CC(Nc1nc(N2CCCCC2)nc2ccccc12)c1ccccc1 (stereo not drawn)	34	108	210*	0	140	18	109
CCCCOc1ccc(Br)cc1/C(C)=N/NC1=NCCN1	35*	113	162*	0	144	31	105
COc1ccccc1N1CCN(S(=O)(=O)CCNC(=O)c2ccc(Br)o2)CC1	4	99	103	3	.	.	.
Cc1cc2cc(CNS(=O)(=O)c3ccc4ccccc4c3)ccc2n1C	2	100	96	4	.	.	.
C=CCc1ccc(OCCCOc2ccc(C)c(C)c2)c(OC)c1	-10	80*[inhibitor]	91	0	99	-6	99
c1ccc(CSc2nnc3ccc(-c4cccs4)nn23)nc1	197*	105	92	0	98	1	102
CC(=O)NN1C(=O)/C(=C\c2ccc(C)cc2)SC1=S	7	105	105	0	.	.	.
O=C1CC(N2CCN(c3ccc(Cl)cc3)CC2)C(=O)N1c1ccccc1 (stereo not drawn)	15	109	111	1	.	.	.
Cn1c(CC(=O)NCCO)c(Sc2ccccc2)c2ccccc21	-3	94	93	0	.	.	.
Cc1cccc(NC(=O)c2ccc(C(=O)c3ccccc3)cc2)n1	.	.	.	0	.	.	.
CN(C)S(=O)(=O)c1cccc(NC(=S)Nc2cc(Cl)cc(Cl)c2)c1	10	111	150*	0	114	3	107
CCCCNC(=O)C1CCCN(S(=O)(=O)c2c(C)noc2/C=C/c2cccs2)C1 (stereo not drawn)	-5	95	93	0	.	.	.
CCOc1cc(CNCCSc2nnnn2C)cc(Br)c1OCc1ccccc1F	11	106	136*	0	135	17	108
O=C(O)c1ccc(-c2nnc(-c3ccc([N+](=O)[O-])cc3)o2)cc1	26*	112	115	1	98	-6	93
Cc1nonc1NC(=O)CSc1nc2cc(Cl)ccc2c2c1CCCC2	3	102	104	2	.	.	.
CC1(C)CC(=O)C2=C(C1)N(c1ncn[nH]1)C(N)=C(C#N)C2c1ccccc1 (stereo not drawn)	0	137*	109	0	111	6	109
COC(=O)c1ccc(C)c(NC(=O)C(CCSC)NC(=O)c2cc(OC)c(OC)c(OC)c2)c1 (stereo not drawn)	4	105	107	0	.	.	.
Cc1c(Cl)cccc1NC(=S)NC1CCN(Cc2ccccc2)CC1	23	100	126	0	.	.	.
SMILES	MEKK2 mut-MEK5	MEKK3 PB1 HTS	MEKK2 WT-MEK5	GRK2 aptamer HTS	MEKK2wt confirm	MEKK2mut-MEK5	MEKK3-MEK5 inh
CCOC(=O)c1ccc(NC(=O)CN2C(=O)CSCC2=O)cc1	0	132*	103	0	96	-2	93
CCN(CC(=O)NC)S(=O)(=O)c1ccc(Br)cc1	24*	109	112	2	101	-4	98
Cc1ccc(NC(=O)CSc2nc3ccccc3c3nc4ccccc4n23)cc1	5	97	98	0	.	.	.
CC1=C(C)CC(C(=O)NC2CCCC2)C(C(=O)O)C1 (stereo not drawn)	-1	96	94	.	.	.	.
Cc1cc(C)c(C#N)c(N2CCSCC2)n1	-31	2.0*[inhibitor]	3.0*[inhibitor]	14	84	-14	96
O=C(CN(Cc1ccccc1)C(=O)c1cc2c(s1)CCC2)NCc1cccs1	-4	100	96	1	.	.	.
Cc1ccnn1CCC(=O)O	29	129*	113	0	102	3	102
O=C1CC(N2CCOCC2)C(=O)N1CCN1C(=O)CC(N2CCOCC2)C1=O (stereo not drawn)	-16	2.0*[inhibitor]	2.0*[inhibitor]	1	98	-1	97
COc1ccc2[nH]c3c(C)c4ccncc4c(C)c3c2c1	53*	118	177*	0	243*	88*	111
CC(C)=C1C2C=CC1C1C(=O)N(c3ccc4c(c3)OCO4)C(=O)C21 (stereo not drawn)	3	91	100	0	.	.	.
NNc1nc(-c2ccccc2)nc2sc3c(c12)CCCC3	1	142*	114	0	103	15	106
Clc1cccc(-c2ccc(C=Nc3ccc(N4CCOCC4)cc3)o2)c1	2	99	98	1	.	.	.
Cc1ccc2ccc3cccc4ccc1c2c34	.	.	.	0	.	.	.
CC(=O)N1N=C(c2ccccc2)CC1c1cn(C)c2ccccc12 (stereo not drawn)	3	157*	113	4	98	4	103
Cc1ccc(C)n1-c1ccc(-c2ccn[nH]2)cc1	190*	15*[inhibitor]	.	4	101	-2	102
Cn1cccc1CC(=O)NNC(=O)Nc1ccc(F)cc1	-1	147*	109	1	106	10	105
COc1ccc(C(c2nnnn2CS(=O)(=O)c2ccc(C)cc2)N2CCN(Cc3ccccc3)CC2)cc1 (stereo not drawn)	4	103	101	1	.	.	.
OCCNCc1cc(Br)ccc1OCc1ccc(Cl)cc1Cl	35*	110	145*	.	127	17	105
Cc1cccc(NC(=O)CN2C(=O)N/C(=C/c3ccc(C)o3)C2=O)c1	1	129*	105	3	103	4	99
